Source: PubChem BioAssay (NCATS)
Results filed as inconclusive are left out. A call without a number means that no potency is given here. The source made the active and inactive calls. Calls follow the shape of the dose curve; as a rule, active = well fitted curve in the direction sought with a large enough effect; inconclusive = small, poorly fitted or top-dose-only effect, or another doubt; inactive = no such curve, though single readings can be large; an effect the other way counts as inactive or inconclusive.

Tests used:
[1] = biological target: Alpha-galactosidase A (Homo sapiens) (UniProt P06280); assay: Counterscreen for Glucocerebrosidase Inhibitors: qHTS Assay for Human alpha-Galactosidase at pH 4.5 (AID 992)
Chain of Alpha-galactosidase A (Homo sapiens) (P06280 whole entry, looked up): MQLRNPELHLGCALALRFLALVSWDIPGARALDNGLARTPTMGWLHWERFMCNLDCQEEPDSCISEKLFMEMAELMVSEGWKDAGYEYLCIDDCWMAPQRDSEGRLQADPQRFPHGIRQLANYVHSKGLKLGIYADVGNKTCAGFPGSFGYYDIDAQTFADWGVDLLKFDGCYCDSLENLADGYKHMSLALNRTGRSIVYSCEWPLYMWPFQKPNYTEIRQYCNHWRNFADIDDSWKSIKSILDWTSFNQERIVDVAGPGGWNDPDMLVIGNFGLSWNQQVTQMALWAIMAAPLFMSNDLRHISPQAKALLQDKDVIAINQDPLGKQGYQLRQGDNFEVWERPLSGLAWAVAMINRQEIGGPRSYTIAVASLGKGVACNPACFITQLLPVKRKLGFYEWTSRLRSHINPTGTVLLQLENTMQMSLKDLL
Method in brief: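 Steps: enzyme (2 nM final), then compound across 0.7 nM to 77 uM, then 80 uM fluorogenic galactopyranoside substrate; incubate 20 min at room temperature; quench at pH 10; measure fluorescence at 365/440 nm.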

[2] = biological target: alpha-glucosidase (Oryza sativa, rice) (UniProt Q653V4); assay: Counterscreen for Glucocerebrosidase Inhibitors: qHTS Assay for Rice alpha-Glucosidase at pH 5.0 (AID 997)
Method in brief: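 Endpoint fluorogenic assay at pH 5.0: compounds (0.7 nM to 77 uM) titrated against 4 nM rice enzyme and 400 uM 4-MU-alpha-glucoside for 20 min at room temperature; NaOH/glycine stop, read ex 365/em 440 nm, Hill-fitted AC50.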

[3] = Cell Viability - LYMP2-017 (AID 972); also: nearly all actives have a fitted effect of over 55% in size; also: potency is read from the fitted curve at half-maximal effect
Method in brief: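 CellTiter-Glo luminescence (cellular ATP, 30 min RT) measured cytotoxicity after 24 hr compound treatment at 37 C. Cells were a human lymphoblastoid line, LYMP2-017, plated at 2500/well and incubated 5 hr first; concentration-response fitted with Hill equation for AC50.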

[4] = Cell Viability - LYMP2-019 (AID 973); also: nearly all actives have a fitted effect of over 55% in size; also: potency is read from the fitted curve at half-maximal effect
Method in brief: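 AC50 values come from Hill-equation fits of luminescent intracellular ATP (CellTiter-Glo, 30 min, room temperature) following 24 h compound exposure at 37 C. Cells: LYMP2-019 lymphoblastoid line, 2500 per well, in complete culture medium.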

[5] = Cell Viability - LYMP2-021 (AID 974); also: nearly all actives have a fitted effect of over 55% in size; also: potency is read from the fitted curve at half-maximal effect
Method in brief: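 AC50 values come from Hill-equation fits to CellTiter-Glo luminescence (ATP content), read after 24 hour compound exposure at 37 C of 2500 LYMP2-021 lymphoblastoid cells/well; tetraoctylammonium bromide as positive control.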

[6] = Cell Viability - LYMP2-023 (AID 975); also: nearly all actives have a fitted effect of over 55% in size; also: potency is read from the fitted curve at half-maximal effect
Method in brief: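 Intracellular ATP, read by CellTiter-Glo luminescence, reports viability after 24 hr compound exposure at 37 C. 2500 lymphoblastoid cells/well (LYMP2-023) seeded 5 hr beforehand; Hill fits give AC50; positive control tetraoctylammonium bromide.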

[7] = Cell Viability - LYMP2-025 (AID 976); also: potency is read from the fitted curve at half-maximal effect
Method in brief: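 Cytotoxicity read as loss of intracellular ATP (luciferase luminescence) after 24 h compound treatment at 37 C. Uses LYMP2-025 lymphoblastoid cells in 1536-well format; Hill-equation modelling gives AC50; tetraoctylammonium bromide as positive control.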

[8] = Cell Viability - LYMP2-002 (AID 977); also: potency is read from the fitted curve at half-maximal effect
Method in brief: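 Human lymphoblastoid cells (2500/well) in complete medium were preincubated 5 hr at 37 C, then exposed to compounds for 24 hr at 37 C. Intracellular ATP was read by CellTiter-Glo luminescence; AC50 came from Hill-equation concentration-response fits.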

[9] = Cell Viability - LYMP2-006 (AID 978); also: nearly all actives have a fitted effect of over 60% in size; also: potency is read from the fitted curve at half-maximal effect
Method in brief: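 Cells are seeded at 2500 per well and rested 5 hr at 37 C. Compounds are added across a concentration series for 24 hr at 37 C, after which ATP is quantified by luciferase luminescence.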

[10] = Cell Viability - LYMP2-007 (AID 979);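 also: cells exposed to compound for 24 h before reading; nearly all actives have a fitted effect of over 60% in size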; also: potency is read from the fitted curve at half-maximal effect
Method in brief: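 AC50 values come from Hill-equation fits of luminescent intracellular ATP (CellTiter-Glo, 30 min, room temperature) following 24 h compound exposure at 37 C. Cells: LYMP2-007 lymphoblastoid line, 2500 per well, in complete culture medium.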

[11] = Cell Viability - LYMP2-008 (AID 980); also: nearly all actives have a fitted effect of over 60% in size; also: potency is read from the fitted curve at half-maximal effect
Method in brief: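 Cytotoxicity determined from ATP-dependent luciferase luminescence (CellTiter-Glo) following 24 h compound exposure of human lymphoblastoid LYMP2-008 cells at 37 C. Concentration-response data fitted to the Hill equation to give AC50.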

[12] = Cell Viability - LYMP2-010 (AID 981); also: nearly all actives have a fitted effect of over 55% in size; also: potency is read from the fitted curve at half-maximal effect
Method in brief: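 CellTiter-Glo ATP luminescence measured cytotoxicity after 24 h compound exposure at 37 C. LYMP2-010 cells were seeded at 2500/well, with tetraoctylammonium bromide as control; concentration-response curves gave AC50 values by the Hill equation.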

[13] = Cell Viability - LYMP2-012 (AID 982); also: potency is read from the fitted curve at half-maximal effect
[14] = Cell Viability - LYMP2-016 (AID 984); also: nearly all actives have a fitted effect of over 55% in size; also: potency is read from the fitted curve at half-maximal effect
Method in brief: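 Cells were seeded at 2500 per well and rested 5 hr before a 24 hr compound exposure at 37 C. Viability was then gauged as cellular ATP by luciferase luminescence, with AC50 values fitted to the Hill equation.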

[15] = Cell Viability - LYMP2-018 (AID 985); also: nearly all actives have a fitted effect of over 50% in size; also: potency is read from the fitted curve at half-maximal effect
Method in brief: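 Viability read as CellTiter-Glo luminescence (cellular ATP) after 24 hr compound exposure at 37 C of 2500 LYMP2-018 lymphoblastoid cells/well, pre-plated 5 hr. Hill-equation modelling gave AC50.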

[16] = Cell Viability - LYMP2-022 (AID 987); also: nearly all actives have a fitted effect of over 55% in size; also: potency is read from the fitted curve at half-maximal effect
Method in brief: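 Cytotoxicity read as decreased cellular ATP (CellTiter-Glo luminescence, 30 min room temperature) after 24 hours compound exposure of 2500 lymphoblastoid LYMP2-022 cells/well at 37 C. Concentration-response data fitted with standard Hill equation for AC50.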

[17] = Cell Viability - LYMP2-024 (AID 988); also: nearly all actives have a fitted effect of over 60% in size; also: potency is read from the fitted curve at half-maximal effect
Method in brief: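 Cytotoxicity was taken as a decrease in ATP (CellTiter-Glo luminescence) after 24 hr compound exposure at 37 C of LYMP2-024 lymphoblastoid cells, 2500 cells/well. Concentration-response data were fitted to the Hill equation to give AC50.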

[18] = Cell Viability - LYMP2-026 (AID 989); also: nearly all actives have a fitted effect of over 50% in size; also: potency is read from the fitted curve at half-maximal effect
Method in brief: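 Cytotoxicity read as ATP-dependent luminescence (CellTiter-Glo, 30 min room temperature) after 24 h compound treatment at 37 C. LYMP2-026 lymphoblastoid line seeded at 2500 cells/well; AC50 derived by standard Hill equation.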

[19] = Cell Viability - LYMP1-002 - Assay at 24 hr (AID 993); also: potency is read from the fitted curve at half-maximal effect
Method in brief: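 qHTS cytotoxicity at 24 h: CellTiter-Glo ATP luminescence in lymphoblastoid line LYMP1-002 incubated with compound at 37 °C. Concentration-response modeled with the Hill equation for AC50; tetraoctylammonium bromide served as positive control.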

[20] = Cell Viability - LYMP1-002 - Assay at 40 hr (AID 994); also: nearly all actives have a fitted effect of over 60% in size; also: potency is read from the fitted curve at half-maximal effect
Method in brief: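 Cytotoxicity was read as loss of cellular ATP (CellTiter-Glo luminescence) after 40 hr compound exposure at 37 C of 2500 LYMP1-002 lymphoblastoid cells per well. Concentration-response data were fitted with the standard Hill equation to give AC50.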

| SMILES | outcome [1] | outcome [2] | Potency [3] | Potency [4] | Potency [5] | Potency [6] | Potency [7] | Potency [8] | Potency [9] | Potency [10] | Potency [11] | Potency [12] | Potency [13] | Potency [14] | Potency [15] | Potency [16] | Potency [17] | Potency [18] | Potency [19] | Potency [20] |
| --- | --- | --- | --- | --- | --- | --- | --- | --- | --- | --- | --- | --- | --- | --- | --- | --- | --- | --- | --- | --- |
| CC(=O)SCC[N+](C)(C)C | inactive | inactive |  |  |  |  |  |  |  |  |  |  |  |  |  |  |  |  |  |  |
| C=C[C@H]1CN2CC[C@@H]1C[C@@H]2[C@@H](O)c1ccnc2ccc(OC)cc12 | inactive | inactive |  |  |  |  |  |  |  |  |  |  |  |  |  |  |  |  |  |  |
| O=C(O)/C=C\C(=O)O |  |  | inactive | inactive | inactive | inactive | inactive | inactive | inactive | inactive | inactive | inactive | inactive | inactive | inactive | inactive | inactive | inactive | inactive | inactive |
| c1ccc2sc(SSc3nc4ccccc4s3)nc2c1 |  |  | inactive | inactive | inactive | inactive | inactive | inactive | inactive |  | inactive | inactive | inactive | inactive | inactive | inactive | inactive | inactive | inactive | inactive |
| CN(C)c1ccc(C(=C2C=CC(=[N+](C)C)C=C2)c2ccccc2)cc1 |  |  | 501 nM (active) | 501 nM (active) | 398 nM (active) | 398 nM (active) | 501 nM (active) | 398 nM (active) | 501 nM (active) | 251 nM (active) | 316 nM (active) | 251 nM (active) | 158 nM (active) | 501 nM (active) | 199 nM (active) | 126 nM (active) | 199 nM (active) | 316 nM (active) | 794 nM (active) | 1000 nM (active) |
| CC1(C)S[C@@H]2[C@H](NC(=O)[C@H](N)c3ccccc3)C(=O)N2[C@H]1C(=O)O |  |  | inactive | inactive | inactive | inactive | inactive | inactive | inactive | inactive | inactive | inactive | inactive | inactive | inactive | inactive | inactive | inactive | inactive | inactive |
| NCCO |  |  | inactive | inactive | inactive | inactive | inactive | inactive | inactive | inactive | inactive | inactive | inactive | inactive | inactive | inactive | inactive | inactive | inactive | inactive |
| CN1CCC[C@H]1c1cccnc1 |  |  | inactive | inactive | inactive | inactive | inactive | inactive | inactive | inactive | inactive | inactive | inactive | inactive | inactive | inactive | inactive | inactive | inactive | inactive |
| c1cnc2c(c1)ccc1cccnc12 |  | inactive |  |  |  |  |  |  |  |  |  |  |  |  | 25100 nM (active) | 12600 nM (active) | 12600 nM (active) |  |  | 12600 nM (active) |
| CCN1/C(=C/C(C)=O)Sc2ccc(OC)cc21 | inactive | inactive |  |  |  |  |  |  |  |  |  |  |  |  |  |  |  |  |  |  |
| C#C[C@]1(O)CC[C@H]2[C@@H]3CCc4cc(O)ccc4[C@H]3CC[C@@]21C |  |  | inactive | inactive | inactive | inactive | inactive | inactive | inactive | inactive | inactive | inactive | inactive | inactive | inactive | inactive | inactive | inactive | inactive |  |
| CC(C)NCC(O)COc1cccc2ccccc12 (configuration not stated) |  |  | inactive | inactive | inactive | inactive | inactive | inactive | inactive | inactive | inactive | inactive | inactive | inactive | inactive | inactive | inactive | inactive | inactive | inactive |
| C[N+](C)(CCCCCC[N+](C)(C)CCCN1C(=O)c2cccc3cccc(c23)C1=O)CCCN1C(=O)c2cccc3cccc(c23)C1=O | inactive | inactive |  |  |  |  |  |  |  |  |  |  |  |  |  |  |  |  |  |  |
| COc1cc(CNC(=O)CCCC/C=C/C(C)C)ccc1O |  |  | inactive | inactive | inactive | inactive | inactive | inactive | inactive | inactive | inactive | inactive | inactive | inactive |  | inactive | inactive | inactive | inactive | inactive |
| Nc1ccc(O)c([N+](=O)[O-])c1 |  |  | inactive |  | inactive | inactive | inactive | inactive | inactive | inactive | inactive | inactive | inactive | inactive | inactive | inactive | inactive | inactive | inactive | inactive |
| CCCOC(=O)c1ccc(O)cc1 |  |  | inactive | inactive | inactive | inactive | inactive | inactive | inactive | inactive | inactive | inactive | inactive | inactive | inactive | inactive | inactive | inactive | inactive | inactive |
